In PubChem BioAssay one finds outcome and activity change, negative = cytotoxicity data, which are given here for 40 compounds.

Measured potencies and affinities stand elsewhere. Results filed as inconclusive are left out. Unmarked numbers belong to inactive results. Activity calls are given as the source filed them. Unless noted, no rule for the calls is given here.

The first assay can be described thus: inhibitors of CMV-promoter luciferase reporter, dose response, counter-screen for Pax8 inhibitor project, cell-based, HEK293, luminescence, dry powder (AID 743020;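 active = signal-lowering compounds whose fitted half-maximal concentration is at or below twice the top tested dose in every run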;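 also: HEK293 cells stably expressing the CMV luciferase reporter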). The conditions noted are these: SteadyGlo luminescence, 24 h; series mostly up to 35 µM.
In the case of `O=C(Nc1cccc(F)c1)N1C[C@@H]2N[C@H](C1)C2c1ccc(-c2ccc(F)cc2)cc1` (stereo partly drawn), the result was inactive.
The same measure, in the same setting: the result for `N#C[C@H]1[C@@H](c2ccc(C#Cc3ccc(F)cc3)cc2)[C@H](CO)N1C(=O)Nc1ccc(F)cc1` reads “inactive”; that for `COc1ccc(S(=O)(=O)Nc2ccc3c(c2)C(=O)N([C@@H](C)CO)C[C@H](C)[C@H](CN(C)Cc2ccc(C(F)(F)F)cc2)OCCCC[C@H](C)O3)cc1`, “inactive”.

A further assay in a line: non-specific cell cytotoxicity, dose response, cytotoxicity control for PAX8 inhibitor project, plate reader, dry powder samples (AID 743021). The conditions noted are these: cell line, non-specific cytotoxicity counter-screen; series mostly up to 35 µM.
Consider `CCOC(=O)c1cnn(CCOC(=O)c2cccc(F)c2)c1NC(=O)c1cccc(F)c1`, for which the outcome was inactive.
Still for that read-out and setting: the result for `COc1cc(NC(=O)Cn2ncc(Cl)c(Cl)c2=O)c(C)cc1[N+](=O)[O-]` reads “inactive”; that for `COc1cc(/C=N\NC(=O)c2ccc(-c3ccccc3)cc2)cc(OC)c1OC(C)=O`, “inactive”; that for `O=C(NCCN1C(=O)S/C(=C\c2ccc(OC(F)F)cc2)C1=O)c1cnccn1`, “inactive”.
The same measure, in the same setting: the result for `CCOc1ccc(CCN2C(=S)N([C@@H](Cc3ccc(O)cc3)CN3CCC[C@@H]3CN3C(=S)NC[C@@H]3CC(C)C)C[C@@H]2Cc2ccc(O)cc2)cc1` reads “inactive”; that for `C[C@H]1CCCCO[C@H](CN(C)C(=O)Nc2ccc(C(F)(F)F)cc2)[C@@H](C)CN([C@@H](C)CO)C(=O)c2cc(NS(=O)(=O)c3ccc(Cl)cc3)ccc2O1`, “inactive”; that for `Cc1ccc(S(=O)(=O)Nc2ccc3c(c2)C(=O)N([C@H](C)CO)C[C@H](C)[C@@H](CN(C)Cc2ccc(C(F)(F)F)cc2)OCCCC[C@H](C)O3)cc1`, “inactive”.
As for `N#Cc1cccc(-c2ccc(C3[C@@H]4CN(C(=O)C5CC5)C[C@H]3N4)cc2)c1` (stereo partly drawn), the compound was called inactive.
As to `CN(C)CCNc1ccc(CO)c2sc3ccc(O)cc3c(=O)c12`, the outcome was inactive.
The same measure, in the same setting: the result for `Cc1ccc(C(=O)c2cc([N+](=O)[O-])ccc2N2CCCCC2)cc1` reads “inactive”; that for `CC1CCN(CCc2nc3cc(NS(=O)(=O)c4ccccc4)ccc3n2C)CC1`, “inactive”.
On the same count and under the same terms, the result for `Cc1cc(-n2c(SCC(=O)NCCC3=CCCCC3)nc3n[nH]c(C)c3c2=N)ccc1Cl` reads “inactive”; that for `COC(=O)c1ccccc1-c1c2ccc(=N)cc-2oc2cc(N)ccc12`, “inactive”.
Turning to `COc1cc(OC)c(NC2=CC(=O)C(=O)c3ccccc32)cc1Cl`, the result was inactive.
The same measure, in the same setting: in the case of `CC[C@@]1(O)C(=O)OCc2c1cc1n(c2=O)Cc2cc3c(N)cccc3nc2-1` it was “inactive”.
Same read-out and setting: in the case of `CN[C@H]1CCc2cc(OC)c(OC)c(OC)c2-c2ccc(OC)c(=O)cc21` it was “inactive”; in that of `CCN1CCN(Cc2ccc(NC(=O)c3cc(NC(=O)C(=O)c4c[nH]c5ccccc45)cc(OC)c3)cc2C(F)(F)F)CC1`, “inactive”; in that of `C=CC(=O)N=c1sc2ccccc2n1-c1ccccc1`, “inactive”.
On the same count and under the same terms, in the case of `CC(=O)OC1CCC2(C)C(CCC3C4CC=C(C(C)=O)C4(C)OC(=O)CC32)C1` (stereo not drawn) it was “inactive”; in that of `Oc1ccc(N=Nc2ccccc2C(F)(F)F)c2cccnc12`, “inactive”; in that of `O=C(O)CCCN1C(=O)/C(=C\C(Cl)=C\c2ccccc2)SC1=S`, “inactive”.
Consider `Oc1ccc2ccccc2c1N=Nc1nccs1`, for which the result was inactive.
On the same count and under the same terms, in the case of `COc1cc(/C=N/NS(=O)(=O)c2ccc(C)cc2)ccc1OCc1cccc(C(=O)O)c1` it was “inactive”; in that of `COc1cccc2c1C(=O)c1c(O)c3c(c(O)c1C2=O)CC(O)(C(C)=O)CC3OC1CC(N(C)C)C(O)C(C)O1` (stereo not drawn), “inactive”; in that of `Cc1ccc(C)c(CSC2=NCCN2C(=O)Cc2ccc([N+](=O)[O-])cc2)c1`, “inactive”.
In the case of `Cc1cccc(C)c1NS(=O)(=O)c1ccc(-c2cnc(C3CC3)o2)cc1`, the compound was classed as inactive.
Regarding `C=C1C(=O)O[C@@H]2C[C@@H](C)[C@@H]3C=CC(=O)[C@@]3(C)[C@@H](OC(C)=O)[C@H]12`, the result was inactive.
Turning to `Cc1ccc(S(=O)(=O)CCC(=O)c2ccc(F)cc2)cc1`, the compound was called inactive.
As to `Cc1cc(NC(=O)c2ccc([N+](=O)[O-])o2)ccc1NC(=O)c1ccco1`, the call was inactive.
On the same count and under the same terms, the result for `COc1ccc(C(=O)NN(C)c2nc(C(F)(F)F)nc3ccccc23)cc1` reads “inactive”.
On the same count and under the same terms, the result for `Cc1[nH]c2ccccc2c(=O)c1C(=O)/C=C/c1ccccc1` reads “inactive”.
On the same count and under the same terms, the result for `CCOc1ccccc1C1C2=C(COC2=O)Nc2cc3c(cc21)OCO3` (stereo not drawn) reads “inactive”.
Consider `CS(=O)(=O)c1ncc(Cl)c(C(=O)Nc2ccc3ccccc3c2)n1`, for which the activity change, negative = cytotoxicity is 1.87% [at 8 µM].
In the case of `C=C1C(=O)[C@]23C[C@H]1CCC2[C@]1(C)CCC[C@@](C)(C(=O)O)C1C[C@@H]3O` (stereo partly drawn), the call was inactive.
As for `O=C(Nc1ccc([N+](=O)[O-])cc1)Nc1nc(-c2ccc(Cl)s2)cs1`, the call was inactive.
Same read-out and setting: the result for `O=c1c(Cl)c(Cl)cnn1Cc1nnc(-c2ccccc2Br)o1` reads “inactive”; that for `C#CCN(C[C@@H]1[C@@H](OC(=O)Nc2cccs2)[C@@H](OC(=O)Nc2cccs2)Cn2c(=O)ccc(=O)n21)S(=O)(=O)c1ccc(C)cc1`, “inactive”.

The nature of a further assay: cytotoxicity in OVCAR8 ovarian cancer cells, dose response, PAX8 project, cell-based, plate reader, dry powder samples (AID 743197). The settings on record: series mostly up to 35 µM.
Regarding `O=C(Nc1cccc(F)c1)N1C[C@@H]2N[C@H](C1)C2c1ccc(-c2ccc(F)cc2)cc1` (stereo partly drawn), the compound was classed as inactive.
The same measure, in the same setting: the result for `N#C[C@H]1[C@@H](c2ccc(C#Cc3ccc(F)cc3)cc2)[C@H](CO)N1C(=O)Nc1ccc(F)cc1` reads “inactive”.
On the same count and under the same terms, the result for `COc1ccc(S(=O)(=O)Nc2ccc3c(c2)C(=O)N([C@@H](C)CO)C[C@H](C)[C@H](CN(C)Cc2ccc(C(F)(F)F)cc2)OCCCC[C@H](C)O3)cc1` reads “inactive”.
